PubChem BioAssay (NCI)
About 79,000 compounds went through this panel and 15% of them were active in at least one assay; those are over-represented in the sample as a whole. Activity calls are given as the source filed them. Cut-off read from the data, not from the text of the source: active = growth inhibition above about 70%; inactive = the rest.

Assay: NCI Yeast Anticancer Drug Screen. Data for the rad50 strain (AID 155);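 note: 0% = growth of vehicle-only cultures of the same strain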
Conditions: S. cerevisiae rad50 strain growth inhibition; at 50.0 µM; hits give high values
Procedure, shortened: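 Compounds were tested on a yeast strain with an engineered DNA damage repair alteration; the reported value is growth inhibition normalised to vehicle treatment.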

Compound | growth inhibition
CCCC(N)S(=O)(=O)O (centres undefined) | -25.6% (inactive)
COC(=O)c1cc(-c2cccc3ccccc23)[nH]c(=O)c1C#N | 8.85% (inactive)
C1CCC(C(C2CCCCC2)C2CCCCC2)CC1 | -16.9% (inactive)
Cc1cccc(-n2c(-c3ccccc3)cs/c2=N\N=C2/CSC(=O)N2Cc2ccccc2)c1 | -2.95% (inactive)
CC(=O)N1CCC(=O)/C(=C/c2ccccc2)C1 | 4.95% (inactive)
CCCNC(=O)N(CCN(C)C)S(=O)(=O)c1ccc(Cl)cc1 | -38.9% (inactive)
Cc1cccn2nnnc12 | -7.75% (inactive)
O=c1[nH]c(=O)n(C2OC(COP(=O)(O)OP(=O)(O)O)C(O)C2O)cc1F (centres undefined) | 1.4% (inactive)
CCCc1cc2c3c(c(=O)oc2cc1O)CCCC3 | 94.8% (active)
COC(=O)c1ccccc1NC(=O)c1cccc(Cl)c1 | 20.9% (inactive)
Cn1c2c(c3ccccc31)CCCC2 | 1.55% (inactive)
O=c1[nH]nc(S(=O)(=O)N2CCCC2)c(=O)[nH]1 | -10.9% (inactive)
CC(C)(C)c1cc(C(=O)O)ccc1C(=O)O | -4.2% (inactive)
Cn1ncc2c(NCCc3ccccc3)nc(Cl)nc21 | 19.8% (inactive)
CNC(=O)N(C)c1cc(N(C)C)nc(OC)n1 | -16.4% (inactive)
O=C1c2ccccc2C(=O)N1CCc1ccccn1 | 5.5% (inactive)
O=C1OC(=O)C2CCC12 (centres undefined) | 14% (inactive)
CC(=O)NC1(C)C(=O)N=C(N)N=C1N (centres undefined) | 11.2% (inactive)
CC1OC(OC2C(OC(=O)[C@@H]3CC(C)(C)C[C@@H]4C5=CC[C@@H]6[C@@]7(C)C[C@H](O)[C@H](OC8OC(CO)C(O)C(O)C8O)[C@@](C)(CO)C7[C@H](O)C[C@@]6(C)[C@]5(C)C[C@@H](O)[C@H]43)OCC(O)C2O)C(O)C(O)C1O (some centres undefined) | -23.9% (inactive)
